A549 tox: A549 cytotoxicity, counter-screen for Nrf2 inhibitors | 0.16% of 390,000 active | A549 ARE-Fluc cells, CellTiter-Fluor viability, 18-24 h | Potency, µM (series often up to 46 µM), inactives show top-dose activity change, negative = cytotoxicity, usual class: inhibitors; further: potency means the concentration at half of the fitted maximal effect; on the % scale 0 is the no-effect control and ±100 the full control effect
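A549 ARE-Fluc cells in 5% FBS OPTI-MEM, 5000 cells/well, rested 2 h then exposed to compounds in concentration-response for 18-24 h at 37 °C. Viability by CellTiter-Fluor fluorescence (Ex 405/Em 525) after 30 min; luciferase luminescence (BugLite, 15 min, RT) read afterwards.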
Nrf2 block: inhibitors of Nrf2 signaling | A549 ARE-Fluc reporter, luciferase luminescence, 18-24 h | Potency, µM (top dose mostly 46 µM), for the others: top-dose activity change, negative = inhibition, most hits filed as inhibitors | 2.1% of 360,000 active | AID 504444; further: potency means the concentration at half of the fitted maximal effect; on the % scale 0 is the no-effect control and ±100 the full control effect; nearly all actives have a fitted effect of over 60% in size
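Two sequential reads on A549 ARE_Fluc cells exposed to compound for 18-24 h: a CellTiter-Fluor fluorescence read for viability, then a luciferase luminescence read for Nrf2/ARE activity.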
Nrf2 activator: activators of Nrf2 (ARE) signaling; AREc32 ARE-luciferase reporter (MCF7-derived line), luminescence, 24 h; Potency, µM (series often up to 46.1 µM), for the others: top-dose activation, actives largely listed as activators; 0.31% of 410,000 active; AID 624171; further: potency means the concentration at half of the fitted maximal effect; % of control where 0% means no effect; nearly all actives have a fitted effect of over 65% in size
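AREc32 cells carrying an ARE-driven firefly luciferase, 1000 cells/well in OPTI-MEM with 5% FBS, dosed after overnight attachment and incubated 24 hr at 37 deg C. Steady-Glo luminescence read after 30 min at RT.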
IL-2 act: IL-2 activation; IL-2 activation reporter assay, cell-based qHTS; stimulated with anti-CD3/CD4/CD28 beads; in transgenic mouse T cells; activation, % (series mostly up to about 46 µM); 0.065% of 360,000 active; AID 652025; in the data active means activation above about 50%; inconclusive means mostly about 30% to 49%; further: 0% is about no effect
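Unstimulated transgenic mouse T cells preincubated 60 min with compound, then stimulated with anti-CD3/anti-CD4-coated beads plus anti-CD28 for 18 h at 37 degrees C. IL-2 response read as EGFP and DsRed fluorescence by plate cytometry.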
Starred values were filed as active, the others as inactive; ? = inconclusive; . = no result shown; [ ] = dose if it differs, or a comment. Sampled rows, rich in hits. Any-hit rate of the full collection: about 2.3%. Unless noted, the call rests on the fitted dose curve; in most records, active means well fitted curve in the direction sought with a large enough effect; inconclusive means small, poorly fitted or top-dose-only effect, or another doubt; inactive means no such curve, though single readings can be large; an effect the other way counts as inactive or inconclusive.

SMILES	A549 tox	Nrf2 block	Nrf2 activator	IL-2 act
CCCC[C@@H]1CCCO[C@@](C(=O)NCC2CC2)(C(F)(F)F)C1	0%	-7%	.	.
CCCN1CNc2c(c(=O)[nH]c(=S)n2CCc2cc(OC)cc(OC)c2)C1	20%	-5%	.	.
Cc1cccc(C(=O)Oc2c(Sc3ccccc3)c(C)nn2C(C)(C)C)c1	-7%	8%[9.27 µM]	0%	.
O=C(O/N=C\c1ccc(N2CCCCC2)c([N+](=O)[O-])c1)c1cccc(Cl)c1	0%	3%	-1%	0
Cc1ccccc1Cn1c(CN2CCN(c3cc(Cl)ccc3C)CC2)nc2c1c(=O)[nH]c(=O)n2C	2%	3%	0%	.
COc1cccc(C(=O)CC2(O)C(=O)N(Cc3ccccc3)c3ccccc32)c1 (configuration not stated)	-4%	-9%	6%	.
COc1ccc(NC(=O)Nc2ccc(Cc3ccncc3)cc2)c(OC)c1	-6%	16µM*	0%	1
CC(Oc1ccc(F)cc1)C(=O)NCC1(N(C)C)CCCCC1 (configuration not stated)	2%	1%	2%	.
COc1cccc(-c2nc(SCC(=O)NC3CCCC3)c(-c3ccc(C)cc3)[nH]2)c1	?	?	-2%	.
CC(C)c1ccc(NC2CCCN(C(=O)c3n[nH]c4c3CCC4)C2)cc1 (configuration not stated)	-9%	10µM*	0%	-5
O=C(NCc1ccccc1)C(C1CC1)n1c(=O)c(-c2cc3ccccc3[nH]2)nc2ccccc21 (configuration not stated)	.	.	.	-1
COc1ccc([N+](=O)[O-])cc1NC(=O)c1ccco1	1%	-21%	3.2µM*	0
CCN(CC)c1ccc2nc3ccccc3[n+](CC)c2c1	8.2µM*	9.2µM*	-2%	0
Cc1ccnc(SCC(=O)c2ccc(Br)cc2)c1C#N	15%	?	2.2µM*	-1
CCOC(=O)Cn1cnc2c(cnn2-c2ccc(OC)cc2)c1=O	-1%	?	0%[9.22 µM]	-5
Cc1ccc(S(=O)(=O)c2ccc([N+](=O)[O-])cn2)cc1	-6%	?	-1%	-3
COc1cccc(CN(C)C(=O)c2cc(S(=O)(=O)N3CCN(c4ccccc4)CC3)ccc2Cl)c1	-14%	21µM*	-1%	-7
CCN1CCN(C(=O)c2cc3c(s2)-c2ccccc2S(=O)(=O)C3)CC1	1%	10%	0%	-3
NS(=O)(=O)c1ccc(N2N=C(c3ccccc3)CC2c2ccccc2Cl)cc1 (configuration not stated)	?	21µM*	1%	0
COc1ccc(CCn2c(=S)[nH]c(=O)c3nccnc32)cc1OC	?	18µM*	.	.
O=c1cc(C(F)(F)F)[nH]c2c(C(F)(F)F)cccc12	?	18µM*	0%	-1
O=C(Cn1c(=O)c2cccn2c2ccccc21)NCc1ccccc1F	1%	?	1%	.
O=C1CC(c2ccc3c(c2)OCO3)c2cc3c(cc2N1)OCCO3 (configuration not stated)	-11%	-20%	0%	1
COc1cc(C(=O)NCCCN(C)C)ccc1OCC(=O)Nc1cccc(C(F)(F)F)c1	1%	-4%	2%	-1
CCCCOC(=O)c1ccc(OC(=O)c2sc3ncn(Cc4ccccc4Cl)c(=O)c3c2C)cc1	5%	.	-1%	.
SMILES	A549 tox	Nrf2 block	Nrf2 activator	IL-2 act
CC(C)(C)C(=O)Nc1ccc(C(=O)Nc2cccc(Oc3ccc(C(=O)O)c(C(=O)O)c3)c2)cc1	2%	21µM*	-2%	0
Nc1cc(S(=O)(=O)N2CCN(S(=O)(=O)c3ccc4c(c3)OCCO4)CC2)ccn1	0%	2%	.	.
CCCCCC(=O)Nc1nc(C)c(-c2csc(Nc3cc(Cl)ccc3OC)n2)s1	2%	5%	7%	0
CCc1ccccc1NC(=O)N1CCC(CN2CCc3ccccc3C2)CC1	2%	?	1%	.
CNc1c(C(=O)O)ccc2c1C(=O)c1ccccc1C2=O	18µM*	?	-1%	5
CCCCNC(=O)c1ccc2c(c1)NC(=O)C(CS(=O)(=O)Cc1cccc(C)c1)N2 (configuration not stated)	4%	?	0%	.
O=C(NCc1cccc(F)c1)C1=Cc2cc(Br)ccc2OC1	13%	.	0%	.
CCOC(=O)c1c(NC(=O)c2c(Br)cnn2C)c(C#N)nn1-c1ccccc1	-13%	18µM*	1%	1
COc1ccc(Cl)cc1NC(=O)NCCc1c(C)nn(C)c1C	1%	.	-1%	.
COc1ccc(N/C=C2\C(=O)CCc3c2oc2cc(Cl)c(O)c(Cl)c32)cc1	-3%	0%	7.1µM*	268*
COc1ccc(C)cc1NC(=O)c1cc(S(=O)(=O)N2CCCCC2)c[nH]1	0%	9%	-1%	.
CC(NC(=O)c1ccc(NC(=O)c2nsc3ccccc23)cc1)c1ccccc1 (configuration not stated)	?	.	-1%	.
COc1cc(NS(=O)(=O)c2ccc(OC)c(C)c2C)c(OC)cc1Cl	-13%	21µM*	0%	0
CCc1ccccc1NC(=O)Cn1nc(N2CCN(c3ccccc3OC)CC2)ccc1=O	20%	?	0%	.
Cc1ccc(/C=N/N(C)S(=O)(=O)c2ccc(C)cc2)cc1	-1%	26µM*	0%	-2
CN(C)C1CCN(Cc2cc(COCc3ccccc3)c3cccnc3c2O)C1 (configuration not stated)	-12%	21µM*	4%	0
Fc1cccc(Cl)c1Cn1nnc2c(NCc3ccccn3)ncnc21	2%	-19%	1%	-3
CCOc1ccccc1NC(=O)CN(c1ccc(C)cc1)S(=O)(=O)c1c(C)noc1C	-4%	16µM*	0%	0
COc1ccc(-n2ncc3c2ncn2nc(Cc4ccccc4)nc32)cc1	-2%	?	4%	.
c1coc(CSc2ncnc3c2oc2ccccc23)c1	2%	?	4.5µM*	-2
CN1/C(=C\C=C2/SC(=S)N(CC(=O)O)C2=O)C(C)(C)c2ccccc21	9.2µM*	4.1µM*	1%	6
COc1ccc(-n2c(/C=C/c3cc(OC)c(OC)cc3OC)nc3cc4ccccc4cc3c2=O)cc1Cl	15%	.	-1%	.
COc1ccc(-c2sc3ccc(N4CCOCC4)cc3c2C#CCO)cc1	-9%	16µM*	-3%	-4
COc1ccc(-c2nc(N)n(C(=O)c3ccc(C)cc3)n2)cc1	-6%	10µM*	0%	0
Nc1ccc(NC(=O)c2cc(Cl)ccc2O)c(Cl)c1	7%	-6%	.	.
Cc1ccc(-c2nnc(N3CCN(C(=O)COc4ccccc4)CC3)c3ccccc23)cc1	?	18µM*	3%	-3
CCCn1cc(S(=O)(=O)c2cc(C)ccc2C)c(=O)c2cc(F)c(N3CCN(CC)CC3)cc21	-24%	9%	0%	.
CCc1ccc(OC)c(S(=O)(=O)Nc2ccc(Cc3ccncc3)cc2)c1	-23%	18µM*	7%	0
CCOc1ccc(NC(=O)Cn2nc3c(cc2=O)CC(C)CC3)cc1 (configuration not stated)	-6%	.	-1%	.
COc1cc(C)c(C)cc1S(=O)(=O)Nc1cccc(-c2ccc(N3CCOCC3)nn2)c1	-4%	.	3%	.

High-throughput results deposited in PubChem BioAssay by National Center for Advancing Translational Sciences (NCATS).
